This assay deals with Nonstructural protein 3 (Zika virus) (UniProt A0A024AXB9). The conditions noted are these: PRVABC59, Concentration 10.0 uM.

We go through 20 molecules from ChEMBL document CHEMBL5598561, “ASAP - In vitro binding kinetics” (2024).

Sequence of Nonstructural protein 3 (Zika virus) (A0A024AXB9 as listed by the source): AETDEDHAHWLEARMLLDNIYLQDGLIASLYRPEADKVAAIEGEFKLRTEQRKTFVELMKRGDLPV

In the case of `O=C(Nc1cnc2c(c1)CNCC2)c1cc(Cl)cc2[nH]ncc12`, the pKD (commonly the negative decadic logarithm of the KD, by convention in mol/L) by setting is: (Immobilization level 10000.0 pg/mm2, Rmax 20.0 pg/mm2, ka 1026935.718 M-1s-1, kd 0.802 1/s) 6.11; (Immobilization level 12000.0 pg/mm2, Rmax 35.0 pg/mm2, ka 607851.885 M-1s-1, kd 0.465 1/s) 6.12; (Immobilization level 13000.0 pg/mm2, Rmax 25.0 pg/mm2, ka 909514.232 M-1s-1, kd 0.608 1/s) 6.17.
Consider `O=C(Nc1ccc2c(c1)CNC2)c1cccc(-c2cnco2)c1`, for which, where the note is “Immobilization level 12000.0 pg/mm2, Rmax 4.0 pg/mm2, ka 566629.865 M-1s-1, kd 1.936 1/s”, the pKD amounted to 5.47.
As for `O=C1Cc2c(cccc2C(=O)Nc2ccc3c(c2)CNC3)N1`, the negative-log KD (pKD) (Immobilization level 3900.0 pg/mm2, Rmax 48.0 pg/mm2, ka 37165.995 M-1s-1, kd 0.04 1/s) came out at 5.97 and the pKD (Immobilization level 5500.0 pg/mm2, Rmax 106.0 pg/mm2, ka 18457.516 M-1s-1, kd 0.041 1/s) came out at 5.65.
`O=C(Nc1ccc2c(c1)CNC2)c1nccc2[nH]ncc12`: the pKD (Immobilization level 12000.0 pg/mm2, Rmax 10.0 pg/mm2, ka 215121.382 M-1s-1, kd 2.565 1/s) came to 4.92.
Molecule `NCc1cc(NC(=O)c2cc(Cl)cc(NC(=O)OCc3ccccc3)c2)cc(C2=CC[C@H](C(=O)O)C2)c1` gave a negative-log KD (pKD) (Immobilization level 5500.0 pg/mm2, Rmax 9.0 pg/mm2, ka 171424.656 M-1s-1, kd 2.389 1/s) of 4.86.
Take `O=C(Nc1ccc2c(c1)CNC2)c1cncc(-c2ccccc2)c1`: the pKD (Immobilization level 4900.0 pg/mm2, Rmax 10.0 pg/mm2, ka 220188.498 M-1s-1, kd 3.981 1/s) was determined as 4.74 and the negative-log KD (pKD) (Immobilization level 5500.0 pg/mm2, Rmax 48.0 pg/mm2, ka 177152.77 M-1s-1, kd 5.77 1/s) worked out at 4.49.
With `O=C(Nc1ccc2c(c1)CNC2)c1cc(Cl)ccc1OC1CCCC1`, the negative-log KD (pKD) (Immobilization level 12000.0 pg/mm2, Rmax 40.0 pg/mm2, ka 319034.623 M-1s-1, kd 3.897 1/s) was found to be 4.91.
For the molecule `Cn1cc(CNC(=O)[C@H](Nc2ccc3c(c2)CNC3)c2cc(Cl)cc(C3CC3)c2)cn1`, the pKD runs as follows: (Immobilization level 10000.0 pg/mm2, Rmax 44.0 pg/mm2, ka 376767.851 M-1s-1, kd 0.158 1/s) 6.38; (Immobilization level 12000.0 pg/mm2, Rmax 64.0 pg/mm2, ka 164221.498 M-1s-1, kd 0.09 1/s) 6.26; (Immobilization level 13000.0 pg/mm2, Rmax 64.0 pg/mm2, ka 253337.321 M-1s-1, kd 0.133 1/s) 6.28.
Regarding `CCOCCCN1Cc2ccc(NC(=O)c3cc(Cl)cc4[nH]ncc34)cc2C1`, the pKD was 4.65 (Immobilization level 3900.0 pg/mm2, Rmax 34.0 pg/mm2, ka 194403.459 M-1s-1, kd 4.353 1/s); 4.9 (Immobilization level 4900.0 pg/mm2, Rmax 26.0 pg/mm2, ka 190862.396 M-1s-1, kd 2.393 1/s); 4.86 (Immobilization level 5500.0 pg/mm2, Rmax 37.0 pg/mm2, ka 197216.313 M-1s-1, kd 2.701 1/s).
Take `Clc1cc(CNc2ccc3c(c2)CNC3)c2cn[nH]c2c1`: the negative-log KD (pKD) was determined as 5.42 (Immobilization level 10000.0 pg/mm2, Rmax 2.0 pg/mm2, ka 219034.03 M-1s-1, kd 0.842 1/s); 5 (Immobilization level 12000.0 pg/mm2, Rmax 10.0 pg/mm2, ka 126196.485 M-1s-1, kd 1.272 1/s); 5.29 (Immobilization level 13000.0 pg/mm2, ka 206129.831 M-1s-1, kd 1.048 1/s).
For the molecule `O=C(Nc1ccc2c(c1)CN(CC(F)F)C2)c1cc(Cl)cc2[nH]ncc12`, for the setting “Immobilization level 5500.0 pg/mm2, Rmax 11.0 pg/mm2, ka 80918.609 M-1s-1, kd 0.287 1/s”, the pKD is 5.45.
`Cn1nc(C(=O)Nc2ccc3c(c2)CNC3)c2cc(Br)ccc21`: the negative logarithm of the KD (pKD) was 5.06 (Immobilization level 3900.0 pg/mm2, Rmax 7.0 pg/mm2, ka 186374.339 M-1s-1, kd 1.611 1/s); 4.98 (Immobilization level 4900.0 pg/mm2, Rmax 17.0 pg/mm2, ka 132352.529 M-1s-1, kd 1.379 1/s); 4.96 (Immobilization level 5500.0 pg/mm2, Rmax 22.0 pg/mm2, ka 128273.344 M-1s-1, kd 1.393 1/s).
As to `CC(C)c1ccc(Cl)cc1C(=O)Nc1ccc2c(c1)CNC2`, the pKD came to 4.56 (Immobilization level 10000.0 pg/mm2, Rmax 50.0 pg/mm2, ka 207835.98 M-1s-1, kd 5.69 1/s); 4.74 (Immobilization level 12000.0 pg/mm2, Rmax 40.0 pg/mm2, ka 170668.879 M-1s-1, kd 3.145 1/s); 4.92 (Immobilization level 13000.0 pg/mm2, Rmax 24.0 pg/mm2, ka 212611.498 M-1s-1, kd 2.587 1/s).
For `O=C(Nc1ccc2c(c1)CNC2)c1cc(F)cc2[nH]ncc12`, the negative logarithm of the KD (pKD) (Immobilization level 10000.0 pg/mm2, Rmax 50.0 pg/mm2, ka 86776.347 M-1s-1, kd 0.122 1/s) is 5.85; the pKD (Immobilization level 12000.0 pg/mm2, Rmax 119.0 pg/mm2, ka 21922.372 M-1s-1, kd 0.021 1/s) turned out to be 6.01; the pKD (Immobilization level 13000.0 pg/mm2, Rmax 93.0 pg/mm2, ka 46087.669 M-1s-1, kd 0.088 1/s) turned out to be 5.72.
In the case of `CC(C)(C)c1cc(Br)cc(C(=O)Nc2ccc3c(c2)CNC3)c1`, the negative logarithm of the KD (pKD) reads like this: (Immobilization level 10000.0 pg/mm2, Rmax 22.0 pg/mm2, ka 615092.383 M-1s-1, kd 1.528 1/s) 5.61; (Immobilization level 12000.0 pg/mm2, Rmax 78.0 pg/mm2, ka 256799.727 M-1s-1, kd 0.952 1/s) 5.43; (Immobilization level 13000.0 pg/mm2, Rmax 43.0 pg/mm2, ka 306862.061 M-1s-1, kd 1.159 1/s) 5.42.
For the molecule `CC(C)COc1ccc(Cl)cc1C(=O)Nc1ccc2c(c1)CNC2`, the pKD runs as follows: (Immobilization level 10000.0 pg/mm2, Rmax 31.0 pg/mm2, ka 259814.072 M-1s-1, kd 6.366 1/s) 4.61; (Immobilization level 12000.0 pg/mm2, Rmax 37.0 pg/mm2, ka 228783.03 M-1s-1, kd 3.033 1/s) 4.88; (Immobilization level 13000.0 pg/mm2, Rmax 33.0 pg/mm2, ka 351290.772 M-1s-1, kd 5.134 1/s) 4.83.
As for `O=C(Nc1ccc2c(c1)CNCC2)c1cc(Cl)cc2[nH]ncc12`, the pKD runs as follows: (Immobilization level 10000.0 pg/mm2, Rmax 29.0 pg/mm2, ka 396120.04 M-1s-1, kd 1.246 1/s) 5.5; (Immobilization level 12000.0 pg/mm2, Rmax 39.0 pg/mm2, ka 584891.909 M-1s-1, kd 0.796 1/s) 5.87; (Immobilization level 13000.0 pg/mm2, Rmax 25.0 pg/mm2, ka 840035.203 M-1s-1, kd 1.038 1/s) 5.91.
With `O=C(Nc1ccc2c(c1)CNC2)c1cc(Cl)ccc1SC1CCCC1`, the negative logarithm of the KD (pKD) by setting is: (Immobilization level 10000.0 pg/mm2, Rmax 23.0 pg/mm2, ka 575465.756 M-1s-1, kd 3.5 1/s) 5.22; (Immobilization level 12000.0 pg/mm2, Rmax 62.0 pg/mm2, ka 231361.37 M-1s-1, kd 1.925 1/s) 5.08; (Immobilization level 13000.0 pg/mm2, Rmax 43.0 pg/mm2, ka 253243.383 M-1s-1, kd 2.083 1/s) 5.08.
As for `O=C(Nc1ccc2c(c1)CNC2)c1cc(Cl)ccc1-n1ccnc1`, the pKD runs as follows: (Immobilization level 10000.0 pg/mm2, Rmax 38.0 pg/mm2, ka 298408.653 M-1s-1, kd 1.639 1/s) 5.26; (Immobilization level 12000.0 pg/mm2, Rmax 63.0 pg/mm2, ka 203693.474 M-1s-1, kd 1.266 1/s) 5.21; (Immobilization level 13000.0 pg/mm2, Rmax 40.0 pg/mm2, ka 299200.161 M-1s-1, kd 1.542 1/s) 5.29.
As for `Cc1ccc2cc(Cl)cc(C(=O)Nc3ccc4c(c3)CNC4)c2n1`, the pKD was 4.75 (Immobilization level 10000.0 pg/mm2, Rmax 26.0 pg/mm2, ka 93254.644 M-1s-1, kd 1.647 1/s); 4.8 (Immobilization level 12000.0 pg/mm2, Rmax 38.0 pg/mm2, ka 56274.373 M-1s-1, kd 0.881 1/s); 4.89 (Immobilization level 13000.0 pg/mm2, Rmax 28.0 pg/mm2, ka 92341.007 M-1s-1, kd 1.18 1/s).
